In ChEMBL document CHEMBL3988442, “University of Dundee, Small-Polar-MMV Screening Library” (2021):

What was measured:
[1] = molecular target: T1, Aspartate--tRNA(Asp/Asn) ligase (Mycobacterium tuberculosis (strain ATCC 25618 / H37Rv)) (UniProt P9WFW3); assay: Assay for Asp RNA synthetase-1 from Mycobacterium tuberculosis; assay type: functional; design: scale not given: direction of the effect not stated beside the values; settings: 30 µM; note: in the data most compounds retested in dose-response had high values
T1 sequence (whole entry): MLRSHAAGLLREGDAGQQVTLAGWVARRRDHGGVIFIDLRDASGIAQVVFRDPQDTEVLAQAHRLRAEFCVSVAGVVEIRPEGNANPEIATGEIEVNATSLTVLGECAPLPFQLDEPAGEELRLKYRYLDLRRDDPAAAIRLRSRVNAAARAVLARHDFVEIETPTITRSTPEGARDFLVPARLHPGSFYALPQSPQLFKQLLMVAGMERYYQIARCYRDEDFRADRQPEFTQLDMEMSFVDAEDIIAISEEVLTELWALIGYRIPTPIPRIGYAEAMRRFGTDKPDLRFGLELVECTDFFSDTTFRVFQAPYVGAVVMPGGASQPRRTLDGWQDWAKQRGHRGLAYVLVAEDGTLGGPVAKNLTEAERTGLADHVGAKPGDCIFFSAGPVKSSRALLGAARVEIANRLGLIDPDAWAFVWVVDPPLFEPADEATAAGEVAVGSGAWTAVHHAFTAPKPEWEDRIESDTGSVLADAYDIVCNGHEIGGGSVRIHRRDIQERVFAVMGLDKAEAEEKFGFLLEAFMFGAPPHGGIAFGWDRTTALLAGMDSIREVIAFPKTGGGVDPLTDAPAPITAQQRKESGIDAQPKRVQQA

[2] = molecular target: Shiga toxin 2 (Escherichia coli O157:H7) (UniProt P09385+P09386); assay: E. coli 0.157:H7 Shiga Toxin SOP - stx2 screening assay; assay type: functional; design: scale not given: direction of the effect not stated beside the values; settings: 30 µM

| SMILES | Percent Effect [1] [%] | Percent Effect [2] [%] |
| --- | --- | --- |
| CN1CCN(C(=O)c2ccc(=O)n(C)c2)Cc2ccccc21 | -5.51 | -29.2 |
| CSCC(=O)N1CCC2(CC1)c1ccccc1CC2O (centres undefined) | 0.357 | -32.5 |
| Cn1nc(C2CCN(C(=O)Cc3cccc(F)c3)CC2)c2cccnc21 | -2.81 | -7.51 |
| CCCNC(=O)N1CCN(Cc2cc(C)no2)CC1 | -0.393 | 17.7 |
| Cc1n[nH]c(C2CN(C(=O)c3cnc[nH]3)CCO2)n1 (centres undefined) | 1.76 | 23.8 |
| O=C(Nc1ccccc1)c1nn(C2CCS(=O)(=O)C2)c2c1CCCC2 (centres undefined) | 0.629 | 4.6 |
| O=C(COc1cccc(Br)c1)N1CCOCC1c1ncon1 (centres undefined) | -0.929 | 9.16 |
| O=C(NC[C@]12COC[C@H]1CN(C1CCOCC1)C2)c1ccco1 | 1.57 | -3.12 |
| COc1ccc(CN2CCC3(CC2)CCN(c2ncccn2)CC3)cc1 | 2.89 | -0.95 |
| N#Cc1cccc(S(=O)(=O)NC(=O)COc2ccc3c(c2)CCC3)c1 | -0.478 | 8.82 |
| CN(Cc1cc2c(cc1OC(F)F)OCO2)Cc1nccn1C | 3.96 | 2.09 |
| Cc1nc(C)n(C2CCCN(C(=O)CCCn3ccnc3)C2)n1 (centres undefined) | -0.127 | -12.7 |
| CNC(=O)c1ccc(C2CN(C(=O)COC)CCO2)nc1 (centres undefined) | 5.69 | 1.8 |
| O=C(c1cccc(CN2CCCC2)c1)N1CCCC(n2cncn2)C1 (centres undefined) | 11.7 | 14 |
| CCc1nc(CN2CCCN(C(=O)COCC3CC3)CC2)cs1 | -3.19 | -49.1 |
| CO[C@@H]1CC[C@H]2[C@H]1OCCN2C(=O)COc1ccc(F)cc1 | -2.58 | -2.38 |
| Cc1ccc(-c2nnc(CN3CCOC(Cn4cccn4)C3)o2)cc1 (centres undefined) | -0.257 | -10.3 |
| O=C(CCc1ccccn1)N1CCN(C(=O)CC2CCCCC2)CC1 | -2.28 | 3.5 |
| CCc1cnc2c(c1NCc1cccc(OC)c1)c(=O)n(C)c(=O)n2C | -0.0729 | -21.5 |
| CNC(=O)c1ccc(C(=O)N2CCCC2c2cnn(C)c2)cn1 (centres undefined) | -5.79 | -8.21 |
| Cc1nc(C)n(CC2CCCN2CC(=O)NCCc2ccccc2)n1 (centres undefined) | -7.16 | -6.86 |
| CNC(=O)[C@@H]1C[C@H]2CN(Cc3nccs3)C[C@H]2N1C | 1.25 | -17 |
| CN1CCOC(CN(C(=O)CC2CCCC2)c2nccs2)C1 (centres undefined) | 6.38 | 27.4 |
| COCC(=O)NCc1cccc(Br)c1 | -1.9 | 20.1 |

| SMILES | Percent Effect [1] [%] | Percent Effect [2] [%] |
| --- | --- | --- |
| Cc1cc(CN2CCOCS2(=O)=O)ccc1F | 1.64 | 3.93 |
| COc1ccc2cc(C(=O)N3CCCCC3Cn3cccn3)[nH]c2c1 (centres undefined) | -2.15 | 16.3 |
| COc1cccc2c1ccn2CCC(=O)NCCCC(=O)O | -1.42 | -21 |
| CS(=O)(=O)NCCCN1CCCCC1c1cc2ccccc2[nH]1 (centres undefined) | -1.17 | -11.8 |
| Cc1nn(C)c(C)c1C1CCCN1C(=O)c1ccc(NC2CC2)nc1 (centres undefined) | 2.27 | -36.7 |
| COc1ccc(C2CC(=O)Nc3c2nc2n3CCCC2)cc1O (centres undefined) | -2 | -3.52 |
| CCc1nc(CN2CCCN(C(=O)CCSC)CC2)cs1 | -2.35 | -65.7 |
| Cc1nc(C)n(CC2CCCCN2Cc2ncc(C(C)(C)C)o2)n1 (centres undefined) | -7.07 | -41 |
| CN(CCn1nc2ccccn2c1=O)CC(=O)N1CCCC1 | -1.5 | -5.38 |
| CCNC(=O)N1CCC2(C1)c1ccccc1S(=O)(=O)N2CCC(C)C (centres undefined) | -0.553 | -1.22 |
| O=C(c1cccs1)N1CCC(n2nc(-c3ccco3)ccc2=O)CC1 | -0.968 | 6.63 |
| CCc1nccn1C1CCCN(C(=O)c2ccc3c(c2)OCO3)C1 (centres undefined) | -0.182 | 11.8 |
| CCc1ccc(NC(=O)C2OC(c3cccs3)=NN2C(C)=O)cc1 (centres undefined) | -1.78 | -90 |
| CC(C)c1cc(C(F)(F)F)n2nc(CCC(=O)O)nc2n1 | -1.46 | 52.4 |
| CC(C)c1noc(CCC(=O)NCC2CCS(=O)(=O)C2)n1 (centres undefined) | -3.63 | -17.1 |
| Cc1cn(CC(=O)NC2CCN(S(C)(=O)=O)CC2)c2ccccc12 | 2.86 | -10.4 |
| CCn1cnnc1C1CCN(C(=O)COc2ccccc2)CC1 | -1.18 | -10 |
| COC(=O)CCNC(=O)C1CC(=O)N(C2CCCC2)C1 (centres undefined) | 0.859 | -13.4 |
| Cc1cccc(CN2C(=O)CO[C@@H]3CN(Cc4nccn4C)C[C@H]32)c1 | -0.971 | -7.92 |
| COc1cccc(CNC(=O)CN2CCCCC2Cn2cccn2)c1 (centres undefined) | 0.922 | 20.3 |
| CN(CC(=O)N1CCN(c2ccccc2F)CC1)c1cnccn1 | 0.903 | 8.69 |
| CC(O)CN1CCN(C(=O)c2ccc(N(C)C)nn2)CC1 (centres undefined) | -6.65 | -70.5 |
| N#CC1(C(=O)Nc2ccc(OC(F)F)cc2)CCCC1 | 3.4 | -2.03 |
